Results filed as inconclusive are left out. Calls of active or inactive are those of the source. The calls were made as follows: active = hit-call score of the fitted dose curve at least 0.9, where 1 is the maximum; inconclusive = response in the unintended direction; inactive = score below 0.9.

As usually defined, the AC50 is the concentration giving half of the maximal activity seen.

Sequence of Androgen Receptor/SRC-1 Co-activator, AR (gene 367) (P10275 whole entry, looked up, the tested form may be a part): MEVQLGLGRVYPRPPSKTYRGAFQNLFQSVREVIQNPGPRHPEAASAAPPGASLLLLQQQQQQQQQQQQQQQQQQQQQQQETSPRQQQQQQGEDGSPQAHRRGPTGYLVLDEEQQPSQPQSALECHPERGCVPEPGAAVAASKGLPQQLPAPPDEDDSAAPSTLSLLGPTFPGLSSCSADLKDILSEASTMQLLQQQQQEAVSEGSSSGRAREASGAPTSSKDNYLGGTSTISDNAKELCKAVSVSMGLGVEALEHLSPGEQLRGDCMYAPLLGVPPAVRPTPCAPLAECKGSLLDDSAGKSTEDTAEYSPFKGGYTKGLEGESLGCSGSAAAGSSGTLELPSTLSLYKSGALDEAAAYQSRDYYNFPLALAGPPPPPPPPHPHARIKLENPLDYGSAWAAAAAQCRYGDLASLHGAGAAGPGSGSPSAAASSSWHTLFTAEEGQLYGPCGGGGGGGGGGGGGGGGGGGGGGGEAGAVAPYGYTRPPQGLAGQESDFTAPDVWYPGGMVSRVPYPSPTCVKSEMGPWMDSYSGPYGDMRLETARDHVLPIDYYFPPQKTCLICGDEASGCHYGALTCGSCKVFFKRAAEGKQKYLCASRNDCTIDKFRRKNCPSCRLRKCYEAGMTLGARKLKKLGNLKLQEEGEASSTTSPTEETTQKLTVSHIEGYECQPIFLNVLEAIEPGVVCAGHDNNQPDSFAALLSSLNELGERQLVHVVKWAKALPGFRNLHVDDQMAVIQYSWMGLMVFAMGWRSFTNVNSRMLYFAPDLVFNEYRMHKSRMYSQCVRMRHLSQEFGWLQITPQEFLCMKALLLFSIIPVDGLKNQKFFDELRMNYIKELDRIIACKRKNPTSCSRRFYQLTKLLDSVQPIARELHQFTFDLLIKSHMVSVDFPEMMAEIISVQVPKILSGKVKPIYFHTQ

This test has as its target Androgen Receptor/SRC-1 Co-activator, AR (gene 367) (UniProt P10275). The experiment in a line: OT_AR_ARSRC1_0480: Odyssey Thera (OT) 8-hour HEK293T Protein-Complementation Assay for Androgen Receptor/SRC-1 Co-activator (AID 2283354).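 Also: hits raise the complementation signal above DMSO so AC50 marks enhancers.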 As to the method:
OT_AR_ARSRC1_0480 is a cell-based, single-readout assay that uses HEK293T, a human kidney cell line, with measurements taken at 8 hours after chemical dosing in a 384-well plate.OT_AR_ARSRC1_0480 is one of one assay component(s) measured or calculated from the OT_AR_ARSRC1_0480 assay. It is designed to make measurements of protein fragment complementation, a form of binding reporter, as detected with fluorescence intensity signals by Protein-fragment Complementation technology.Data from the assay component OT_AR_ARSRC1_0480 was analyzed into 1 assay endpoint. This assay endpoint, OT_AR_ARSRC1_0480, was analyzed in the positive analysis fitting direction relative to DMSO as the negative control and baseline of activity. Using a type of binding reporter, measures of receptor for gain-of-signal activity can be used to understand the binding at the pathway-level as they relate to the gene AR. Furthermore, this assay endpoint can be referred to as a primary readout, because the performed assay has only produced 1 assay endpoint. To generalize the intended target to other relatable targets, this assay endpoint is annotated to the nuclear receptor intended target family, where the subfamily is steroidal.
Protein-fragment complementation assay, or PCA, is a method for the identification and quantification of protein-protein interactions. In the PCA, the proteins of interest ("bait" and "prey") are each covalently linked to fragments of a third protein (e.g. DHFR, which acts as a "reporter"). Interaction between the bait and the prey proteins brings the fragments of the reporter protein in close proximity to allow them to form a functional reporter protein whose activity can be measured. The OT AR / SRC-1 assay assessed androgen receptor chemical interactions using a rapidly maturing, intensely fluorescent mutant of YFP known as Venus, rationally dissected into two separate fragments. […] Fusion constructs were transfected into HEK293T cells with a (Gly4Ser)2 linker between the AR/SRC-1 and YFP fragment genes to facilitate complementation when interacting proteins bring fragments into close proximity. The construct is stably expressed in HEK293T cells. […] Images were acquired on an Evotec Opera at 2 wavelengths (488 and 635nm), and the ratio of fluorescence in the nucleus relative to fluorescence in the cytoplasm (N/C Ratio) in the 488nm channel was calculated for a minimum of 400 cells per image. Both agonists and antagonists of the AR receptor induce nuclear translocation to varying degrees. […] The OT AR/SRC-1 assay was also run for 16 hours (see description for OT_AR_ARSRC1_0960).
As for `CCOc1cc(C(C)(C)C)ccc1C1COC(c2c(F)cccc2F)=N1` (centres undefined), the AC50 was 20.4 µM (active). Turning to `Cc1cnc(C2=NC(C)(C(C)C)C(=O)N2)c(C(=O)O)c1` (centres undefined), the molecule was called inactive. `COC(=O)c1c(C(F)F)nc(C(F)(F)F)c(C2=NCCS2)c1CC(C)C`: the result was inactive. For the molecule `COP(=S)(OC)SCn1nnc2ccccc2c1=O`, the outcome was inactive. The same measure, in the same setting: in the case of `CCOP(=O)(OCC)Oc1nc(Cl)c(Cl)cc1Cl` it was “inactive”; in that of `Clc1cccc(C(Cl)(Cl)Cl)n1`, “inactive”.

Regarding `CC1(C)CCC(=Cc2ccc(Cl)cc2)C1(O)Cn1cncn1` (centres undefined), the AC50 was 15.5 µM (active). As to `COC(=O)N(C(=O)N1CO[C@@]2(C(=O)OC)Cc3cc(Cl)ccc3C2=N1)c1ccc(OC(F)(F)F)cc1`, the result was inactive.

In the case of `COc1ccc(-c2ccccc2)cc1NNC(=O)OC(C)C`, the outcome was inactive. Take `Nc1c(Cl)c(F)nc(OCC(=O)O)c1Cl`: the result was inactive. Still for that read-out and setting: then `CC(C)N1C(=O)N(c2ccccc2)CSC1=NC(C)(C)C`, with “inactive”; and `COCc1cnc(C2=NC(C)(C(C)C)C(=O)N2)c(C(=O)O)c1` (centres undefined), with “inactive”.

Take `CCCCC(O)(Cn1cncn1)c1ccc(Cl)cc1Cl` (centres undefined): the AC50 is 75.8 µM (active).

Take `CCCCOCN(C(=O)CCl)c1c(CC)cccc1CC`: the AC50 is 50 µM (active).

These data come from PubChem BioAssay (EPA / NIEHS).
